Reference: PubChem BioAssay AID2057 (The Scripps Research Institute Molecular Screening Center, 2009)
About 2,100 (0.66%) of roughly 320,000 compounds were called active.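 Rule for the calls: active = inhibition above the mean inhibition of all tested compounds plus 3 SD, set per campaign (cut at about 40% in these data); inactive = the rest.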 Only a selection was taken, and actives are over-represented in it overall.

These molecules were tested against Induced myeloid leukemia cell differentiation protein Mcl-1 (Homo sapiens) (UniProt Q07820) (assay: inhibitors of MCL1 binding to BIM-BH3, primary screen, biochemical, fluorescence polarization (AID 2057;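 note: 0% = DMSO wells and 100% = unlabeled Bim-BH3 peptide control; higher means more loss of mP so more displacement of Bim peptide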)). Settings: GST-MCL1 / FITC-Bim-BH3 fluorescence polarization; at 10.9 µM; hits give high values.
Induced myeloid leukemia cell differentiation protein Mcl-1 (Homo sapiens), sequence (Q07820 whole entry, looked up): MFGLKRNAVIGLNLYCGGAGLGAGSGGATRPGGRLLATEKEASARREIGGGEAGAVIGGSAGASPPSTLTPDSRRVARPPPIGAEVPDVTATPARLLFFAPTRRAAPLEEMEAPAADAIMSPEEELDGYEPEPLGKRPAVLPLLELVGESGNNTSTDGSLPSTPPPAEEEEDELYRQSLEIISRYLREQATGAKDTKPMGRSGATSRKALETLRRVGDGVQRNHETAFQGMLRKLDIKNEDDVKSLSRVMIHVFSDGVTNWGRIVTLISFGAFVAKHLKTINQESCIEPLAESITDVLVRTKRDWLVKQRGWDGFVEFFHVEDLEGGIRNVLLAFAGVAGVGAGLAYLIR

Structure (SMILES) | inhibition
COCc1cc(=O)n2[nH]c(C)c(-c3ccccc3)c2n1 | 10.3% (inactive)
Cc1cc(C)cc(NC(=O)NCc2ccccn2)c1 | 1.97% (inactive)
COc1ccccc1N1CC(C(=O)NCCN2C(=O)S/C(=C\c3cccnc3)C2=O)CC1=O (stereo not given) | 14.4% (inactive)
CC1=NN(C(C)C)C(=O)C1 | -2.13% (inactive)
CN(C(=O)COC(=O)c1nc(Cl)ccc1Cl)C1CCS(=O)(=O)C1 (stereo not given) | -0.55% (inactive)
O=C(N/N=C/c1cc(Cl)cc([N+](=O)[O-])c1O)C(O)(c1ccccc1)c1ccccc1 | 9.22% (inactive)
Nc1ccc(C(=O)OCC(=O)NC2CCCc3ccccc32)cc1[N+](=O)[O-] (stereo not given) | -14.1% (inactive)
C=CCc1ccccc1OCC(=O)N/N=C/c1ccccc1OCC | -1.1% (inactive)
COC(=O)c1sc(NC(=S)NC(=O)c2ccc(C)cc2)nc1C | 98.3% (active)
CCCCCCn1c(CN2CCCC(C)C2)nc2c1c(=O)n(C)c(=O)n2C (stereo not given) | 4.79% (inactive)
Cc1ccc(S(=O)(=O)C(C#N)c2nc3ccccc3nc2N2CCCC2)cc1C (stereo not given) | 75.8% (active)
Oc1[nH]c2ccc(Br)cc2c1N=Nc1nn[nH]n1 | 6.9% (inactive)
COc1ccccc1C(=O)NCCC(=O)NC(C)CCc1ccccc1 (stereo not given) | -13.4% (inactive)
O=C(C1=C(O)C(=O)N(Cc2ccccc2)C1c1cccnc1)c1ccco1 (stereo not given) | 2.72% (inactive)
COc1ccccc1C(=O)N/C(=C/c1ccco1)C(=O)Nc1ccc(C(=O)O)cc1 | 12.1% (inactive)
Cc1ccc(/C=C(\C#N)C(=O)Nc2cccc3ncccc23)o1 | 138% (active)
O=C(c1cccnc1)N(c1cc2sc(=O)oc2c2ccccc12)S(=O)(=O)c1ccccc1 | 23.9% (inactive)
O=C(CSc1ccccc1)Nc1cccc(S(=O)(=O)N2CCCCC2)c1 | -3.17% (inactive)
COc1cccc(C2Nc3cccc4cccc(c34)N2)c1 | 22.2% (inactive)
Nc1nc(NCC(=O)O)nc(N2CCCCCC2)c1[N+](=O)[O-] | 1.22% (inactive)

Structure (SMILES) | inhibition
CCOC(=O)C(CC)/C(C)=N\NC(=O)c1cccc(C)c1 (stereo not given) | -4.82% (inactive)
O=C(COC(=O)c1n[nH]c2ccccc12)NCc1ccccc1 | -0.26% (inactive)
CCOc1ccc(N(CC(=O)NCC2CCCO2)S(=O)(=O)c2ccc(C)cc2)cc1 (stereo not given) | -3.41% (inactive)
C/C=C\C=C\C(=O)N1CC2(CC(c3cccc(NC(=O)/C(C)=C\C)c3)=NO2)C[C@H]1C(N)=O (stereo not given in full) | 0% (inactive)
CCSc1nc2sc3c(c2c(=O)[nH]1)CC(C)(C)OC3 | 7.1% (inactive)
CC(C)(CNC(=O)Cc1ccc(Cl)cc1Cl)N1CCOCC1 | 4.7% (inactive)
Cc1ccc(-c2nc(SCC(=O)Nc3ccccc3OC(F)F)c3c(C)c(C(=O)O)sc3n2)cc1 | 54.1% (active)
COc1ccc(/C(N)=N/OC(=O)CCCc2ccccc2)cc1 | -1.09% (inactive)
Oc1ccc(C2Nc3cccc4cccc(c34)N2)cc1 | 26.6% (inactive)
CCCn1c(C2CCCN2c2nc(-c3ccc(C)cc3)cs2)nc2cc(Cl)c(N3CCCCC3)cc21 (stereo not given) | 75.2% (active)
CCN(CC(=O)NCC(=O)Nc1cccc(C)c1C)Cc1ccccc1 | -6.88% (inactive)
O=C(Cn1cnc2ccccc21)Nc1ccccc1-c1ccccc1 | 6.02% (inactive)
CSc1ccccc1-c1nnc(-c2ccc(Cl)cc2)o1 | -2.22% (inactive)
COC(=O)c1sccc1NC(=S)Nc1ccc(C)cc1 | 13.5% (inactive)
Cc1ccc(C(=O)N/N=C\c2cc(Br)c(Br)o2)cn1 | 46% (active)
CN1CCc2nc(SC(C(=O)O)c3ccccc3)c(C#N)c(-c3cccs3)c2C1 (stereo not given) | 45.7% (active)
O=C(NC1CCCCC1)N1CCc2[nH]c3ccccc3c2C1 | 7.44% (inactive)
CCC1(C)Cc2c(sc3nc(SC)[nH]c(=O)c23)CO1 (stereo not given) | 6.42% (inactive)
CCCOc1ccc(Cl)cc1Nc1nc(NCCO)nc(N2CCCC2)n1 | 3.82% (inactive)
Cc1cc(C)cc(OCC(=O)Nc2ccc(N3CCOCC3)cc2N2CCOCC2)c1 | 1.14% (inactive)

Structure (SMILES) | inhibition
Cc1ccc(C(=O)NC(=S)Nc2ccccc2C)cc1 | 4.14% (inactive)
Cc1cc(/C=C2\SC(=O)N(C)C2=O)c(C)n1-c1cccc(C(=O)O)c1 | 10.5% (inactive)
COc1ccc(C2=CC(c3cccc(OC)c3)n3nnnc3N2)cc1 (stereo not given) | 37.5% (inactive)
O=C(NC(=S)Nc1ccc(S(=O)(=O)N2CCOCC2)cc1)c1ccccc1[N+](=O)[O-] | 14.4% (inactive)
COc1ccc(OC)c(NC(=O)CN(C)CCOc2ccc(Br)cc2)c1 | -19.6% (inactive)
CCN(CC)S(=O)(=O)c1ccc2[nH]c(=O)cc(C(=O)N(C)C3CCS(=O)(=O)C3)c2c1 (stereo not given) | 7.4% (inactive)
OCC1(Cc2ccccc2C(F)(F)F)CCN(Cc2ccncc2)CC1 | 4.27% (inactive)
Cc1ccc(C(=O)COC(=O)CCCC(=O)NC2CCCCC2)cc1[N+](=O)[O-] | -0.81% (inactive)
Cc1cc(N2CCN(S(=O)(=O)c3ccc(C)c(C)c3)CC2)c2ccccc2n1 | -2.07% (inactive)
N/C(=N\OC(=O)CCc1ccccc1)c1cccnc1 | 4.17% (inactive)
Cc1cc(C)nc(-n2ncc3c2CC(c2ccc(C(C)C)cc2)CC3=O)n1 (stereo not given) | 2.19% (inactive)
Cc1cc(CNC(=O)C2CCC(=O)N(CCc3ccc(Cl)cc3)C2)no1 (stereo not given) | 2.34% (inactive)
O=c1ccc2c(-c3ccccc3S(=O)(=O)O)c3ccc(O)c(O)c3oc-2c1O | 88.1% (active)
CCCC1NC(=O)NC(C)=C1C(=O)OCC (stereo not given) | -0.76% (inactive)
CCOc1ccc(NC(=O)COc2ccc(C(=O)NC3CCCc4ccccc43)cc2OC)cc1 (stereo not given) | -23.3% (inactive)
Cc1nc2nc(C)c(NS(=O)(=O)c3ccc(C(C)(C)C)cc3)c(=O)n2[nH]1 | 0.66% (inactive)
COc1ccc(Cl)cc1C(=O)OCC(=O)NCc1cccs1 | -2.56% (inactive)
COc1cc(/C=N\Nc2ccc([N+](=O)[O-])cn2)ccc1OCC(=O)O | -10.5% (inactive)
COc1cccc(COc2ccc(N(C)S(=O)(=O)c3ccccc3)cc2)c1 | -7.28% (inactive)
Cc1cccn2c(=O)c3cc(C#N)c(=NC(=O)c4cccnc4)n(CC4CCCO4)c3nc12 (stereo not given) | 44.1% (active)
